Holding throughout (test): DAPPL (digital affinity profiling via proximity ligation, sequencing); 10 mM Tris-HCl pH 7.5, 50 mM NaCl, 1 mM DTT, 4% glycerol, room temperature, 30 min; GST-TFs on glutathione beads, 16-mer random dsDNA library, 0.1% formaldehyde crosslink after washing; high values mean tight binding
What all share (settings): protein: recombinant; tags: N-terminal GST; dsDNA, one strand shown

In one assay the target is T1, FLI1 (Homo sapiens, UniProt Q01543 1-452).
T1 sequence: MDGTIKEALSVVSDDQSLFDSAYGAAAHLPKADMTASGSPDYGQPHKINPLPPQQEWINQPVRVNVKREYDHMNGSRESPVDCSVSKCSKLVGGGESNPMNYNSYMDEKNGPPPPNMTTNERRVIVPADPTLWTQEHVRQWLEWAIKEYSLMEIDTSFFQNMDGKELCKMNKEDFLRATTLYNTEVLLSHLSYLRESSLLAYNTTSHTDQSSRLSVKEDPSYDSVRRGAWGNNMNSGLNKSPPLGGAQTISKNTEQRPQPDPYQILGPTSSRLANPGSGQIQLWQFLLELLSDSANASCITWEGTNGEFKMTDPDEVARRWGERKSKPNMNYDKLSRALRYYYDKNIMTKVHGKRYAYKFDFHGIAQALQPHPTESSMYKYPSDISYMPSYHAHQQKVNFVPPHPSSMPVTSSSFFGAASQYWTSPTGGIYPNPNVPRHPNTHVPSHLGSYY
The procedure, abridged: (§1)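 A tag-only sample was pooled with DNA-barcoded human transcription factors that had been expressed in yeast as GST fusions and captured on glutathione beads. The pools were incubated for 30 min at room temperature with 200 nmole of a random double-stranded 16-mer DNA library in Tris/NaCl/DTT/glycerol buffer, then washed, crosslinked with 0.1% formaldehyde, proximity-ligated (BsaI/T4 ligase, 1 h, 37 °C), PCR-amplified and sequenced on an Illumina NextSeq500. Binding signal is each hexamer's read frequency for a factor divided by its frequency for the tag-only sample.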

The target of the next assay is T2, GABPA (Homo sapiens, UniProt Q06546 1-454).
T2 sequence: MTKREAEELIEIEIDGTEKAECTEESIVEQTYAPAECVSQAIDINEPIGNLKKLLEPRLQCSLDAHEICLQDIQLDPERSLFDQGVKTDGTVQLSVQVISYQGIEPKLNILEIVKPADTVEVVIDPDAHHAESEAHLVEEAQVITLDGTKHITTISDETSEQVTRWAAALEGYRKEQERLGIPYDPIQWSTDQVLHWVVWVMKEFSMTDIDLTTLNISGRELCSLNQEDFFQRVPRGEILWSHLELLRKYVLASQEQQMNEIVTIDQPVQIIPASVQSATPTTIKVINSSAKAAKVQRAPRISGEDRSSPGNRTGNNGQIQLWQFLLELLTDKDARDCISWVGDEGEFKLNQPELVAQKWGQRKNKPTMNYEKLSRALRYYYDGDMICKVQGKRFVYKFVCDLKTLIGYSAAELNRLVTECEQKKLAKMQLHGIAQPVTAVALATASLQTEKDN
The procedure, abridged:
as §1

The target of the next assay is SPI1 (Homo sapiens, UniProt P17947 1-270). The procedure, abridged:
as §1

Another assay deals with SPIB (Homo sapiens, UniProt Q01892 1-262). Summed up: as §1
Sequence of SPIB (Q01892 whole entry): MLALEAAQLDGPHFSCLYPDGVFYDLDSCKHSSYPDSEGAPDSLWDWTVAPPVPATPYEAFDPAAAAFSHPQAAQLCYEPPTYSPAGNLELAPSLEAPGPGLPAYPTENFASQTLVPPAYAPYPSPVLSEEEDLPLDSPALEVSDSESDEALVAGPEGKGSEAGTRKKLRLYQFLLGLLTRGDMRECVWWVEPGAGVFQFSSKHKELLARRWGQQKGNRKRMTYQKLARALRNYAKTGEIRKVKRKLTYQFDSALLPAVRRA
A further assay concerns the target ETV5 (Homo sapiens, UniProt P41161 1-510). Summed up: as §1
In the next assay the target is T3, SPIC (Homo sapiens, UniProt Q8N5J4 1-248).
T3 sequence: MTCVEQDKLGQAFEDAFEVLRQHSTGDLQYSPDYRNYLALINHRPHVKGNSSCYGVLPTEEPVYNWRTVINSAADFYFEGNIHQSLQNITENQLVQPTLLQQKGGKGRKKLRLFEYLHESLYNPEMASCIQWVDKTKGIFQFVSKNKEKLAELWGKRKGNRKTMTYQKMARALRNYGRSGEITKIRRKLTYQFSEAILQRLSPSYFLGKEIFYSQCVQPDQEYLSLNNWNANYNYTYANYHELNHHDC
Summed up: as §1

For the next assay, the target named is T4, ERF (Homo sapiens, UniProt P50548 1-548).
T4 sequence: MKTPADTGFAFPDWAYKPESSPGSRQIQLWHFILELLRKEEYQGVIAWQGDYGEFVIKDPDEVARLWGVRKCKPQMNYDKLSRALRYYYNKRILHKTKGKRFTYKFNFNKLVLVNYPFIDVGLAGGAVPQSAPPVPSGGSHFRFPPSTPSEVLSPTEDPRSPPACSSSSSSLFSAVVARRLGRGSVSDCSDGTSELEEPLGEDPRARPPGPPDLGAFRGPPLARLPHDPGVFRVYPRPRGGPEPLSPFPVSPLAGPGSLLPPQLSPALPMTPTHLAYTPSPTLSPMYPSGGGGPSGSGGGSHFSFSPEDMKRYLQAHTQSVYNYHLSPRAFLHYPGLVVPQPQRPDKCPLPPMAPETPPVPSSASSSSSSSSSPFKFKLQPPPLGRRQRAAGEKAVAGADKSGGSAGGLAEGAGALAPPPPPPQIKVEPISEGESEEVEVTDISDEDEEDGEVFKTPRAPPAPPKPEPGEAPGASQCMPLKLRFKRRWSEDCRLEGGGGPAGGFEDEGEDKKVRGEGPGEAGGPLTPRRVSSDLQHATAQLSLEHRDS
The procedure, abridged:
as §1

Another assay concerns the target T5, ERG (Homo sapiens, UniProt P11308 1-479).
T5 sequence: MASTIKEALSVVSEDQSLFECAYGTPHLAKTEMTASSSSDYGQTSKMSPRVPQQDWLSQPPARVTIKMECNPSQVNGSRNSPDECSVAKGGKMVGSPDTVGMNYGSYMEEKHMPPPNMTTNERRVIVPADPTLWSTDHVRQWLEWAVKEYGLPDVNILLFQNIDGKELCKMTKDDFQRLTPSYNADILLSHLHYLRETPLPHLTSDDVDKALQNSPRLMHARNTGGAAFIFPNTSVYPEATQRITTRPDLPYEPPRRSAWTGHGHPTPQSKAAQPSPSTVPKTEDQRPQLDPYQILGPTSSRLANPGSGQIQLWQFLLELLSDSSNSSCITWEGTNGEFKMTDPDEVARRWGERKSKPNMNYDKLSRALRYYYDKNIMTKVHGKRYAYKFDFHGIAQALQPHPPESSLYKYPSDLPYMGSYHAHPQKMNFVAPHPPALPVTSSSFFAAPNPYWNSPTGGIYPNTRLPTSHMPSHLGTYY
The procedure, abridged:
as §1

Another assay addresses ELF1 (Homo sapiens, UniProt P32519 1-619). Summed up: as §1
The target in the next assay is T6, EHF (Homo sapiens, UniProt Q9NZC4 1-300).
T6 sequence: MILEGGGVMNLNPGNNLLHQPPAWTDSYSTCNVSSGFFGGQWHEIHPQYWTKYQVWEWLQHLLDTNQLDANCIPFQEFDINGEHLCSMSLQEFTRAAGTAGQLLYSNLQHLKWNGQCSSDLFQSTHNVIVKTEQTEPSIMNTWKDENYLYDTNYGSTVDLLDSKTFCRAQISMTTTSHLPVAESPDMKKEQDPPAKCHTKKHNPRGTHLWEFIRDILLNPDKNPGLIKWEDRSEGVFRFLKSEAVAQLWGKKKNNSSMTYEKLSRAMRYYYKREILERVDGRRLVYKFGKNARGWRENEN
The procedure, abridged:
as §1

The target in another assay is T7, ETS2 (Homo sapiens, UniProt P15036 1-469).
T7 sequence: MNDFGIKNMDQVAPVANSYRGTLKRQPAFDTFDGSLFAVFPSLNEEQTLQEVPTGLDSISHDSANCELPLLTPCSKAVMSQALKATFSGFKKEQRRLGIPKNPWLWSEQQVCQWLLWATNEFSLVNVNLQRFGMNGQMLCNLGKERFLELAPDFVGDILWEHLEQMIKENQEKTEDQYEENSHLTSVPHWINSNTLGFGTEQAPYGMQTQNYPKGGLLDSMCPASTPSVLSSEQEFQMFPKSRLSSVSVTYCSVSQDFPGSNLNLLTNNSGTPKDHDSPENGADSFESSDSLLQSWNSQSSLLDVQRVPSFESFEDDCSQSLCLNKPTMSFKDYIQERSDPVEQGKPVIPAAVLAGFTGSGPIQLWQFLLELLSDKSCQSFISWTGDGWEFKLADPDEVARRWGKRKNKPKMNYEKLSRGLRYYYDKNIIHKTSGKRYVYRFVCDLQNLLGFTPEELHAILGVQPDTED
The procedure, abridged:
as §1

The next assay deals with T8, SPDEF (Homo sapiens, UniProt O95238 1-335).
T8 sequence: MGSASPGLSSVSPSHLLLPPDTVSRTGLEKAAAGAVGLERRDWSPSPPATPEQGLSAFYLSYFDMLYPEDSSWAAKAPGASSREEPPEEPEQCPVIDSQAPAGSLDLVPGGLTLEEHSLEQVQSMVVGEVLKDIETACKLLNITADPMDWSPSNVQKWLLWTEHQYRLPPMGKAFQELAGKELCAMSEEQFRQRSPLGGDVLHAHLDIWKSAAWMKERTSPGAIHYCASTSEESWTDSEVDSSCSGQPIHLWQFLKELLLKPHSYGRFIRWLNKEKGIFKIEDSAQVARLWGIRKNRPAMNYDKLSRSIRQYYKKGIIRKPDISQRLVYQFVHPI
The procedure, abridged:
as §1

A further assay concerns the target T9, ELF5 (Homo sapiens, UniProt Q9UKW6-2 1-255).
T9 sequence: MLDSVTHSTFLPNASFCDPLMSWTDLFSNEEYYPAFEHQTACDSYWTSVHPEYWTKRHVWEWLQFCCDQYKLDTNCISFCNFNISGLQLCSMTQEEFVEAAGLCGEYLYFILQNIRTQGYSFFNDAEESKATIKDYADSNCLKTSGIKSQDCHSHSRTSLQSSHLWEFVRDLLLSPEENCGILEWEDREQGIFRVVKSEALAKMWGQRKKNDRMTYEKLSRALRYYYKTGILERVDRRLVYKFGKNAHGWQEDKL
The procedure, abridged:
as §1

Another assay deals with T10, ETV3 (Homo sapiens, UniProt P41162-2 1-143).
T10 sequence: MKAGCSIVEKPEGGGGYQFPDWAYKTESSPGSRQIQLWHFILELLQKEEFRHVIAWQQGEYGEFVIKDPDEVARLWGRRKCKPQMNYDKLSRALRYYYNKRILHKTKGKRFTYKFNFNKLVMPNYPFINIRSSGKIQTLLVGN
The procedure, abridged:
as §1

In the next assay the target is ETV6 (Homo sapiens, UniProt P41212 1-452). The procedure, abridged: as §1
Sequence of ETV6 (P41212 whole entry): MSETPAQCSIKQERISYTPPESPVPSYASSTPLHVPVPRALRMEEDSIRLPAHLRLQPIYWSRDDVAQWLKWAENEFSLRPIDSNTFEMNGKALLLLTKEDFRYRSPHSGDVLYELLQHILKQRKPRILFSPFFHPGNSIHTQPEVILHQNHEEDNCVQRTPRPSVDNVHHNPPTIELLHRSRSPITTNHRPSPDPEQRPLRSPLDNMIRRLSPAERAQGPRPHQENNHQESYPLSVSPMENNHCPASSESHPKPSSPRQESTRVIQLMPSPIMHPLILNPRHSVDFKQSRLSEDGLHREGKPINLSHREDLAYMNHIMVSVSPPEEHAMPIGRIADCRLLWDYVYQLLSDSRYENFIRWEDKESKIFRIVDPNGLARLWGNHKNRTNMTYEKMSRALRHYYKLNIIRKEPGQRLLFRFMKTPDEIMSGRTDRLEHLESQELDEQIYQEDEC

Results on two sequences are retold here after paper PMC7862700, “An all-to-all approach to the identification of sequence-specific readers for epigenetic DNA modifications on cytosine”.

Sequence of ETV5 (P41161 whole entry): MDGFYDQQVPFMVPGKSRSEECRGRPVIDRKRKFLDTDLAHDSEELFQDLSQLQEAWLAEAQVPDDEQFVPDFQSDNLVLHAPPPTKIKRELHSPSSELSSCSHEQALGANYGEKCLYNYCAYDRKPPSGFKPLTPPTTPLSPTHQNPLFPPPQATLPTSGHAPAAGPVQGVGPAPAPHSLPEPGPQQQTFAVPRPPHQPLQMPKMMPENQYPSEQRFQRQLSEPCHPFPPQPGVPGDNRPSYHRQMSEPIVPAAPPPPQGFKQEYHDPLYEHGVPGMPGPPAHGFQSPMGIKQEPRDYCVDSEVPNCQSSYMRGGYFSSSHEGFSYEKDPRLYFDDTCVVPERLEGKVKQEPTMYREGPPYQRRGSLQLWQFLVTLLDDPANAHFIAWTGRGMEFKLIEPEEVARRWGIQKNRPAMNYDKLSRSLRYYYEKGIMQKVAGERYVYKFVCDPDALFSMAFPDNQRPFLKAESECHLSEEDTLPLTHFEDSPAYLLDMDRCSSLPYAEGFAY
Sequence of ELF1 (P32519 whole entry): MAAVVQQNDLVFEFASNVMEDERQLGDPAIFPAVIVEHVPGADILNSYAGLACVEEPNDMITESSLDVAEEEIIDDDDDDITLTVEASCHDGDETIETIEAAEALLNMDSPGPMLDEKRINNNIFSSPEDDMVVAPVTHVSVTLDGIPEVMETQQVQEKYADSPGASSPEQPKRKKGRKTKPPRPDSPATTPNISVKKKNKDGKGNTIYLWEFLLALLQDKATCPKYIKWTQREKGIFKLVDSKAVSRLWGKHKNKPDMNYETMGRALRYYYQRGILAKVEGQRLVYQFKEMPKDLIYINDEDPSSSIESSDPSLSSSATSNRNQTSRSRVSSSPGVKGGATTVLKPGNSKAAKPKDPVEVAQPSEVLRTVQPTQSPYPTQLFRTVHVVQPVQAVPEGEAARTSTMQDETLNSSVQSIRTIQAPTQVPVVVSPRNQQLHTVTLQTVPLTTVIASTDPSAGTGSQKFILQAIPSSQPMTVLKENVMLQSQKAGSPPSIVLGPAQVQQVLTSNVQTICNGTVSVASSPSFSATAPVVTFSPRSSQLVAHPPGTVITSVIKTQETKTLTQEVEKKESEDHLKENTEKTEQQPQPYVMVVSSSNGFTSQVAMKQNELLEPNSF

As for TTGGCG, the binding signal is 1.07 fold enrichment (6-mer frequency, TF over GST control) with FLI1; 1.02 fold enrichment (6-mer frequency, TF over GST control) with GABPA; 1.05 fold enrichment (6-mer frequency, TF over GST control) with SPI1; 1.13 fold enrichment (6-mer frequency, TF over GST control) with SPIB; 1.02 fold enrichment (6-mer frequency, TF over GST control) with ETV5; 1.09 fold enrichment (6-mer frequency, TF over GST control) with SPIC. In the assay with ERF, the binding signal was 1.01 fold enrichment (6-mer frequency, TF over GST control).
For GGTTAT, the binding signal in the assay with FLI1 was 1.07 fold enrichment (6-mer frequency, TF over GST control); with GABPA, 1.03 fold enrichment (6-mer frequency, TF over GST control); with ERG, 1.04 fold enrichment (6-mer frequency, TF over GST control); with ELF1, 1.01 fold enrichment (6-mer frequency, TF over GST control); in the assay with EHF, 1.03 fold enrichment (6-mer frequency, TF over GST control); with SPI1 it was 1 fold enrichment (6-mer frequency, TF over GST control). The binding signal with ETV5 is 1.09 fold enrichment (6-mer frequency, TF over GST control); in the assay with SPIC, 1.05 fold enrichment (6-mer frequency, TF over GST control); with ETS2 it was 1.04 fold enrichment (6-mer frequency, TF over GST control); in the assay with SPDEF, 1.05 fold enrichment (6-mer frequency, TF over GST control); with ELF5, 1.1 fold enrichment (6-mer frequency, TF over GST control); with ETV3 it was 1.05 fold enrichment (6-mer frequency, TF over GST control). Moreover, the binding signal with ETV6 was 1.03 fold enrichment (6-mer frequency, TF over GST control).
